Assay outcomes as filed in PubChem BioAssay.
NPR1 antag – blocks ANP-stimulated signaling of human Npr1 receptor. HEK293 hNpr1 GloSensor cGMP, ANP-stimulated luminescence. Potency, µM (highest dose often 46.3 µM), hits mostly inhibitors. 76,000 compounds, 1.6% hits. AID 1347048; calls by dose curve; note: nearly all actives have a fitted effect of over 60% in size
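HEK293 cells stably expressing human Npr1 and cGMP GloSensor pGS-40F, loaded 2 h with 2% GloSensor reagent, given compound 30 min at room temperature. Luminescence read before and 20 min after 0.1 nM hNppA.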
SNCA expr inh – SNCA gene expression inhibition; AID 1671194; Potency, µM (highest dose often 57.2 µM), hits mostly inhibitors; HEK-293 SNCA-luciferase knock-in, luminescence, 24 h; 140,000 compounds, 0.17% hits; note: nearly all actives have a fitted effect of over 45% in size
3T3 cytotox – NIH 3T3 cell cytotoxicity; NIH 3T3 viability, CellTiter-Glo ATP luminescence, 48-72 h; Potency, µM (highest dose often 96.7 µM), actives largely listed as inhibitors; 94,000 compounds, 4.3% hits; AID 1345082; note: nearly all actives have a fitted effect of over 55% in size
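Cytotoxicity is measured as loss of cellular ATP: NIH 3T3 cells (400/well) are exposed to compound for 48 or 72 hr at 37 °C, then CellTiter-Glo luminescence is imaged after 10 min at room temperature.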
SNCA viab count – cell viability loss counter-screen | HEK-293-SNCA-luc viability, GF-AFC fluorescence, 24 h | Potency, µM (titrated, usually from 57.1 µM), most hits filed as cytotoxic | 150,000 compounds, 0.12% hits | AID 1671193; note: nearly all actives have a fitted effect of over 30% in size
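HEK-293-SNCA-luc cells (1500/well) plated 24 h, then exposed 24 h to a dilution series; GF-AFC added 30 min at 37C, fluorescence 405/540 nm; normalised to medium-only and DMSO wells, Hill fit.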
FLuc inh – inhibitors of firefly (Photinus pyralis) luciferase; purified P. pyralis luciferase, luminescence, biochemical; Potency, µM (highest dose often 115 µM), actives largely listed as inhibitors; 76,000 compounds, 2.5% hits; note: nearly all actives have a fitted effect of over 65% in size
Target sequence (P08659 whole entry, looked up): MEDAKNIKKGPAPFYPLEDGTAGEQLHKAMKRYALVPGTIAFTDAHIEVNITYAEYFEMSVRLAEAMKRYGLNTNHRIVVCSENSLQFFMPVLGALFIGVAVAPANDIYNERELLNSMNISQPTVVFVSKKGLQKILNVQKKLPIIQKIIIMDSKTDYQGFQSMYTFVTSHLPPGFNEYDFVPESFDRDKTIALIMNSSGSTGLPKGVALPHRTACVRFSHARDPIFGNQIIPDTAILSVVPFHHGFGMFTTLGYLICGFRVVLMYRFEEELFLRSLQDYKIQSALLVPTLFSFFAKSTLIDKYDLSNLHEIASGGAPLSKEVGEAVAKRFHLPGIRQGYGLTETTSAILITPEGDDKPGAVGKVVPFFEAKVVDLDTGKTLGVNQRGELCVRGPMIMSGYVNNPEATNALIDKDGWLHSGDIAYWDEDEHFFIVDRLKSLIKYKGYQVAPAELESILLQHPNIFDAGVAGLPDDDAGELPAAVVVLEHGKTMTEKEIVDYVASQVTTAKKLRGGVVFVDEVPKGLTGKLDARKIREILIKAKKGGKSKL
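Purified 10nM P. pyralis luciferase with 10uM D-luciferin and 10uM ATP in 50mM Tris acetate pH 7.5, 10mM Mg acetate, 0.01% Tween-20, 0.05% BSA. qHTS titration; luminescence read by CCD imager.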
HEK293 tox – HEK 293 cell cytotoxicity; HEK 293 viability, ATP luminescence (CellTiter-Glo), 48-72 h; Potency, µM (titrated, usually from 115 µM), actives largely listed as inhibitors; 94,000 compounds, 6.6% hits; AID 1345083; note: nearly all actives have a fitted effect of over 60% in size
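Read-out: CellTiter-Glo ATP luminescence. Cells: HEK 293, 250 cells/well. Exposure: 48 or 72 hr, 37 degree Celsius.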
Of the large screens only hits and unclear results are named; the others gave an inactive call. An excerpt weighted towards active compounds, which were near 7.4% of everything screened. Unless noted, calls come from the whole dose curve; as a rule, active = well fitted curve in the direction sought with a large enough effect; inconclusive = small, poorly fitted or top-dose-only effect, or another doubt; inactive = no such curve, though single readings can be large; an effect the other way counts as inactive or inconclusive.

COc1ccc(S(=O)(=O)NC[C@H]2C[C@@H]3CCN2C[C@@H]3CN2CCC(Cc3ccccc3)CC2)cc1	SNCA expr inh inconclusive, 3T3 cytotox 12.6µM, SNCA viab count inconclusive, HEK293 tox inconclusive
CCC(CC)c1cc([C@H]2CN3CC[C@H]2C[C@@H]3CNC2CCN(C(C)=O)CC2)nc(-c2ccncc2)n1	3T3 cytotox inconclusive, HEK293 tox 79µM
COc1cc2c(cc1Oc1ccccc1)NC(=O)C21CCN(C(=O)C(C)C)CC1	HEK293 tox inconclusive
COc1cc2c(cc1OCC1CC1)NC(=O)C21CCN(Cc2nccs2)CC1	3T3 cytotox inconclusive, HEK293 tox inconclusive
C=C[C@H]1CN2CC[C@H]1C[C@@H]2CNC(=O)c1ccc(N(C)C)cc1	HEK293 tox inconclusive
NC1=NC(=O)N2CC12 (stereo unspecified)	SNCA expr inh 9.6µM (no result: NPR1 antag, 3T3 cytotox, FLuc inh, HEK293 tox)
COCC(=O)NC[C@H]1C[C@@H]2CCN1C[C@@H]2c1cc(-c2ccccc2)nc(C)n1	3T3 cytotox inconclusive
COc1cc2c(cc1Oc1cccc(N(C)C)c1)NC(=O)C21CCN(c2ncccn2)CC1	NPR1 antag inconclusive, 3T3 cytotox inconclusive, HEK293 tox inconclusive
COc1cc2c(cc1OCc1ccccc1)N(C(=O)c1cc3ccccc3[nH]1)CC21CCN(C)CC1	SNCA expr inh inconclusive, 3T3 cytotox 22.4µM, SNCA viab count inconclusive, HEK293 tox 20µM
COCC(=O)NC[C@H]1C[C@@H]2CCN1C[C@@H]2c1cc(-c2ccccc2OC)nc(C)n1	none
COc1ccc(OC)c(S(=O)(=O)NC[C@H]2C[C@@H]3CCN2C[C@@H]3c2cc(-c3cccs3)nn2C)c1	3T3 cytotox 79.4µM, HEK293 tox inconclusive
COc1cc2c(cc1Oc1ccccc1)NC(=O)C21CCN(CC2CC2)CC1	3T3 cytotox 45µM, HEK293 tox inconclusive
CCOC(=O)[C@H]1CN(C(=O)OCC)[C@]2(C)C(=O)Nc3ccccc3[C@H]12	3T3 cytotox inconclusive (no result: NPR1 antag, SNCA expr inh, SNCA viab count, FLuc inh)
CCC(CC)c1cc([C@H]2CN3CC[C@H]2C[C@@H]3CNC(=O)c2ccco2)nc(-c2ccncc2)n1	none
COc1ccccc1CC(=O)N1CC2(CCN(C)CC2)c2cc(OC)c(OCc3ccccc3)cc21	3T3 cytotox 32µM, HEK293 tox inconclusive
Cc1cccc(NC(=O)N[C@@H]2N=C(c3ccccc3)c3ccccc3N(C)C2=O)c1	none (no result: NPR1 antag, SNCA expr inh, 3T3 cytotox, FLuc inh, HEK293 tox)
COc1ncc(-c2cc3c(cc2OC)C2(CCN(C(C)=O)CC2)C(=O)N3)cn1	3T3 cytotox 44.7µM
COc1cc2c(cc1OCc1ccccc1)N(C(=O)CC(C)C)CC21CCN(C)CC1	3T3 cytotox 50µM, HEK293 tox 100µM
N#Cc1cn([C@@H]2O[C@H](CO)[C@H](O)[C@@H]2O)c2ncnc(N)c12	none (no result: NPR1 antag, SNCA expr inh, 3T3 cytotox, FLuc inh, HEK293 tox)
COc1cc2c(cc1OCc1ccccc1)N(C(=O)CC1CC1)CC21CCN(C)CC1	3T3 cytotox 79µM, HEK293 tox 112µM
CN1CCN(C[C@H]2CN3CC[C@H]2C[C@@H]3CNS(=O)(=O)c2ccccc2)CC1	SNCA expr inh inconclusive
CCC(CC)c1cc([C@H]2CN3CC[C@H]2C[C@@H]3CNC(=O)c2cccs2)nc(-c2ccncc2)n1	NPR1 antag inconclusive, 3T3 cytotox 22µM, SNCA viab count inconclusive, HEK293 tox inconclusive
COc1cc2c(cc1OCc1ccccc1)N(C(=O)[C@@H]1CCCO1)CC21CCN(C)CC1	3T3 cytotox inconclusive
COc1cc2c(cc1OCc1ccccc1)N(C(=O)c1cccc3[nH]ccc13)CC21CCN(C)CC1	3T3 cytotox 20µM, HEK293 tox inconclusive
COc1cc2c(cc1OCc1ccccc1)N(C(=O)c1c[nH]c3ccccc13)CC21CCN(C)CC1	SNCA expr inh inconclusive, 3T3 cytotox 20µM, SNCA viab count 25.1µM, HEK293 tox 22.4µM
CCC(CC)c1cc([C@H]2CN3CC[C@H]2C[C@@H]3CO)nc(-c2ccncc2)n1	3T3 cytotox 112µM, HEK293 tox 112µM
